# In PubChem BioAssay (NCATS):
# Inconclusive results are not listed. Values without a mark were called inactive. Activity calls are given as the source filed them. Calls come from the whole dose curve; as a rule, active = well fitted cell-killing curve with a large enough effect; inconclusive = small, poorly fitted or top-dose-only effect, or effect the other way; inactive = no such curve, though single readings can be large or run the other way.
# Experiment: Quantitative High-Throughput drug screen in 47 multiple myeloma cell lines against the NCATS MIPE library collection: KHM11_PLB cell viability assay (AID 1918962); note: nearly all actives have a fitted effect of over 35% in size
# Conditions: KHM11 myeloma cell viability, CellTiter-Glo ATP luminescence, 48 h; series mostly up to 45.8 µM; viability, % of DMSO control: at the top concentration
# From the text: PI: Beverly A. Mock Ph.D.
# Laboratory of Cancer Biology and Genetics,
# Center for Cancer Research, National Cancer Institute,
# National Institute of Health, Bethesda, Maryland
# Drug resistance and disease progression are common in multiple myeloma (MM) patients, underscoring the need for new therapeutic combinations. […] We hypothesized that effective combinations would reduce MYC expression and enhance p16 activity. […] These preclinical data identify potentially useful drug combinations for evaluation in drug-resistant MM and reveal potential mechanisms of combined drug sensitivity.
# Described herein is the primary MIPE qHTS used to cherrypick compounds. Validated compounds were then further tested for potential synergistic activiy.
# [1] Peat TJ, Gaikwad SM, Dubois W, Gyabaah-Kessie N, Zhang S, Gorjifard S, Phyo Z, Andres M, Hughitt VK, Simpson RM, Miller MA, Girvin AT, Taylor A, Williams D, D'Antonio N, Zhang Y, Rajagopalan A, Flietner E, Wilson K, Zhang X, Shinn P, Klumpp-Thomas C, McKnight C, Itkin Z, Chen L, Kazandijian D, Zhang J, Michalowski AM, Simmons JK, Keats J, Thomas CJ, Mock BA. Drug combinations identified by high-throughput screening promote cell cycle transition and upregulate Smad pathways in myeloma. Cancer Lett. 2023 Aug 1;568:216284. doi: 10.1016/j.canlet.2023.216284. Epub 2023 Jun 24. PMID: 37356470; PMCID: PMC10408729.
# SEQUENCE No. (e.g., 1, 2, 3, etc.); […] (e.g., Cells, Incubation, Reagent, etc.); VALUE and DESCRIPTION.
# 1; Cells; 5 uL; white, solid bottom 1536-well Greiner assay plate.
# 2; Compounds; 23 nL; Kalypsis pin tool (Wako USA) equipped with a 1536-well pin head to transfer to the assay plates.
# 3; Incubation; 48 hours; 37C incubation.
# 4; Reagent;5uL; CellTiter Glo (Promega).
# 5; Detector; 425V; Luminescence; Viewlux PerkinElmer.
# NOTES (numbers refer to Sequence numbers above)
# 1. The cell-based screening methods employed in this study were like those previously published. Briefly, the corresponding myeloma cell lines were screened in 1,536-well plates with 500 cells, 5-uL per well for inhibition of cell viability (assessed by measuring ATP levels with CellTiterGlo).
# 2. NCATS MIPE 4.0 library of approved and investigational drugs were added using the Kalypsis pin tool. Wells treated with DMSO only for 100% viability and media only wells for 0% viability were used as controls.
# 3. The assay plates were covered and incubated for 48 hours in a 37C, 5% CO2 incubator with controlled humidity.
# 4. After 48 hours, CellTilter-GloTM luminescent substrate mix (Promega) reagent was added to the assay plate and plates we incubated for 5 min at room temperature.
# 5. Signal was measured as median relative luminescence units on a ViewLux (PerkinElmer) multiplate reader.
# [1] Heske CM, Davis MI, Baumgart JT, Wilson K, Gormally MV, Chen L, Zhang X, Ceribelli M, Duveau DY, Guha R, Ferrer M, Arnaldez FI, Ji J, Tran HL, Zhang Y, Mendoza A, Helman LJ, Thomas CJ. Matrix Screen Identifies Synergistic Combination of PARP Inhibitors and Nicotinamide Phosphoribosyltransferase (NAMPT) Inhibitors in Ewing Sarcoma. Clin Cancer Res. 2017 Dec 1;23(23):7301-7311. doi: 10.1158/1078-0432.CCR-17-1121. Epub 2017 Sep 12. PMID: 28899971; PMCID: PMC6636827.
# Potency is the fitted concentration of half-maximal effect.
Compound,"viability, % of DMSO control [%]",Potency
CCc1cc(C(N)=S)ccn1,103,
CCN1CCCC1CNC(=O)c1cc(S(N)(=O)=O)ccc1OC (stereo not given),87,
CNCC[C@H](Oc1cccc2ccccc12)c1cccs1,,5.26 µM (active)
CCCc1cc(C(N)=S)ccn1,132,
CCOCC(O)COc1ccc(NC(=O)CC[S+](C)C)cc1 (stereo not given),125,
O=C(O)CSCC(=O)NC1CCSC1=O (stereo not given),121,
CC(C)(C#N)c1cc(Cn2cncn2)cc(C(C)(C)C#N)c1,86.1,
CCC(=O)O[C@]1(C(=O)CCl)[C@@H](C)C[C@H]2[C@@H]3CCC4=CC(=O)C=C[C@]4(C)[C@@]3(F)[C@@H](O)C[C@@]21C,138,
CC(C)(C)C(=O)OCOP(=O)(COCCn1cnc2c(N)ncnc21)OCOC(=O)C(C)(C)C,,0.935 µM (active)
CN(CCOc1ccc(CC2SC(=O)NC2=O)cc1)c1ccccn1 (stereo not given),110,
COc1ccccc1OCC(O)COC(N)=O (stereo not given),136,
Cc1oc(=O)oc1CN1CCN(c2cc3c(cc2F)c(=O)c(C(=O)O)c2n3C(C)S2)CC1 (stereo not given),135,
COc1ncnc(NS(=O)(=O)c2ccc(N)cc2)c1OC,129,
N=C(N)c1ccc(OCCCCCOc2ccc(C(=N)N)cc2)cc1,,3.32 µM (active)
CCn1cc(C(=O)O)c(=O)c2cc(F)c(N3CCNCC3)nc21,83.7,
CCCc1nc(C)c2c(=O)[nH]c(-c3cc(S(=O)(=O)N4CCN(CC)CC4)ccc3OCC)nn12,,9.35 µM (active)
NCCCC(O)(P(=O)(O)O)P(=O)(O)O,85.6,
Nc1nc(N)nc(-c2cc(Cl)ccc2Cl)n1,88.3,
CC(C)C[C@H](NC(=O)[C@H](CCc1ccccc1)NC(=O)CN1CCOCC1)C(=O)N[C@@H](Cc1ccccc1)C(=O)N[C@@H](CC(C)C)C(=O)[C@@]1(C)CO1,,0.001 µM (active)
O=C(N[C@H](CO)[C@H](O)c1ccc([N+](=O)[O-])cc1)C(Cl)Cl,155,

Compound,"viability, % of DMSO control [%]",Potency
CNS(=O)(=O)CCc1ccc2[nH]cc(C3CCN(C)CC3)c2c1,,1.18 µM (active)
COc1cc2nc(N3CCCN(C)CC3)nc(NC3CCN(Cc4ccccc4)CC3)c2cc1OC,,2.35 µM (active)
O=P(O)(O)C(O)(Cc1cccnc1)P(=O)(O)O,131,
CC1CC2C3CCC4=CC(=O)C=C[C@]4(C)[C@@]3(F)[C@@H](O)C[C@]2(C)[C@@]1(O)C(=O)CO (stereo not given in full),,0.833 µM (active)
O=C(O)c1cc(=O)[nH]c(=O)[nH]1,178,
CC(C)NCC(O)c1ccc(NS(C)(=O)=O)cc1 (stereo not given),102,
Cc1cccc(N(C)C(=S)Oc2ccc3ccccc3c2)c1,111,
Cn1nnc2c(C(N)=O)ncn2c1=O,115,
CC1=C(C(=O)O)N2C(=O)[C@@H](NC(=O)C(N)c3ccccc3)[C@H]2SC1 (stereo not given in full),119,
CNC1CCCN(c2c(F)cc3c(=O)c(C(=O)O)cn(C4CC4)c3c2OC)C1 (stereo not given),156,
Cc1ccc(S(=O)(=O)N[C@@H](Cc2ccccc2)C(=O)CCl)cc1,,16.6 µM (active)
CC(=O)[C@H]1CC[C@H]2[C@@H]3CC=C4C[C@@H](O)CC[C@]4(C)[C@H]3CC[C@]12C,80,
NC1(c2ccc(-c3nc4ccn5c(=O)[nH]nc5c4cc3-c3ccccc3)cc2)CCC1,,5.9 µM (active)
N[C@@H](C(=O)N[C@@H]1C(=O)N2C(C(=O)O)=C(Cl)CS[C@H]12)c1ccccc1,124,
CC(=O)Oc1ccccc1C(=O)Nc1ncc([N+](=O)[O-])s1,,21.5 µM (active)
CCc1c2c(nc3ccc(OC(=O)N4CCC(N5CCCCC5)CC4)cc13)-c1cc3c(c(=O)n1C2)COC(=O)[C@]3(O)CC,,1.48 µM (active)
Oc1c(Cl)cc(Cl)c2cccnc12,,26.4 µM (active)
C[C@@H](NCCCc1cccc(C(F)(F)F)c1)c1cccc2ccccc12,180,
CN(C)c1ccc(C(=C2C=CC(=[N+](C)C)C=C2)c2ccc(N(C)C)cc2)cc1,,0.0166 µM (active)
COc1ccc2cc3[n+](cc2c1OC)CCc1cc2c(cc1-3)OCO2,,8.33 µM (active)
